Among the data in PubChem BioAssay (NCI) are growth values, retold here.

Structures are written as SMILES. This is part of a sample that, as a whole, favours compounds with a hit. Of some 83,000 tested, about 20% had one in any assay.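 Single-concentration screen, 48 h exposure, 96-well plates. Endpoint: percent growth. Below 10 = active.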 Values without a mark were called inactive. The source made the active and inactive calls.

Some test systems named below: NCI-H23 lung; NCI-H226 lung; NCI-H322M lung; HOP-62 NSCLC; NCI-H460 lung; HOP-92 NSCLC; NCI-H522 lung; A549/ATCC NSCLC; 786-0 renal; COLO 205 colon.
Holding throughout (test): NCI-60 one-dose screen, 48 h (100 = growth as untreated, 0 = no growth, -100 = all killed)
What all share (details): 10 µM unless noted

Regarding `O=C(Nc1ccc(-n2cc(-c3ccncc3)c(-c3ccc(O)c(Cl)c3)n2)cc1)Nc1ccc(Cl)c(C(F)(F)F)c1`, the growth in the assay with NCI-H23 lung was 16.2%; in the assay with NCI-H226 lung, 50.2%; in the assay on NCI-H322M lung, 27.3%; with HOP-62 NSCLC it was 28.3%; with NCI-H460 lung, -1.85% (active); with HOP-92 NSCLC, -22.9% (active). Also, the growth with NCI-H522 lung was 9.38% (active); in the assay with A549/ATCC NSCLC, 16.7%; with 786-0 renal, -31.5% (active); in the assay on COLO 205 colon, 41.3%.

In the case of `O=C1C(SCCO)=C(SCCO)C(=O)N1c1ccc(-c2ccccc2)cc1`, the growth was 88.9% in the assay with NCI-H23 lung; 74.9% in the assay on NCI-H226 lung; 124% in the assay on NCI-H322M lung; 91.5% in the assay with HOP-62 NSCLC; 108% in the assay on NCI-H460 lung; 39.9% with HOP-92 NSCLC. Also, the growth in the assay with NCI-H522 lung was -61.3% (active); in the assay on A549/ATCC NSCLC, 105%; in the assay with 786-0 renal, 82.3%; with COLO 205 colon, -56.5% (active).

With `NC(=NCCCOc1ccc(F)cc1)Nc1ccc(Cl)c(Cl)c1`, the growth in the assay on NCI-H23 lung is 67.9%; with NCI-H226 lung, 76.2%; with NCI-H322M lung, 69.3%; in the assay with HOP-62 NSCLC it was 78.7%; with NCI-H460 lung it was 74.3%; in the assay on HOP-92 NSCLC it was 16.5%. The growth is 67.6% in the assay with NCI-H522 lung, 82.5% in the assay on A549/ATCC NSCLC, 67.6% in the assay on 786-0 renal and -57.7% (active) in the assay on COLO 205 colon.

Regarding `CCN(CC)c1ccc(C2CC(c3cc(OC)c(OC)c(OC)c3)=NN2)cc1` (stereo not given), the growth in the assay on NCI-H23 lung is 32.3%; in the assay with NCI-H226 lung, 67.9%; in the assay on NCI-H322M lung it was 41.5%; in the assay on HOP-62 NSCLC, 34.7%; in the assay on NCI-H460 lung, 2.68% (active); in the assay with HOP-92 NSCLC it was -13.6% (active). The growth is -9.2% (active) with NCI-H522 lung, 13.7% with A549/ATCC NSCLC, 23.5% in the assay on 786-0 renal and -25.7% (active) in the assay on COLO 205 colon.

With `O=[N+]([O-])c1cccc(C2c3ccccc3Oc3ccccc32)c1`, the growth was 94.6% in the assay with NCI-H23 lung; 84.1% in the assay with NCI-H226 lung; 83.6% with NCI-H322M lung; 85.4% in the assay on HOP-62 NSCLC; 88.1% in the assay on NCI-H460 lung; 81% in the assay with HOP-92 NSCLC. The growth was 80.8% in the assay with NCI-H522 lung, 87.4% in the assay with A549/ATCC NSCLC, 99.9% with 786-0 renal and 90.3% in the assay with COLO 205 colon.

Regarding `CC(C)(C)NC(C1=CC(C)(C)c2ccccc2C1=O)c1ccccc1` (stereo not given), the growth in the assay on NCI-H23 lung was 9.47% (active); in the assay on NCI-H226 lung, -68.6% (active); with NCI-H322M lung, -1.08% (active); in the assay with HOP-62 NSCLC, -13.8% (active); in the assay with NCI-H460 lung, -49.2% (active); in the assay with HOP-92 NSCLC, -50.8% (active). The growth in the assay with NCI-H522 lung was -81.5% (active); in the assay with A549/ATCC NSCLC it was -9.21% (active); in the assay with 786-0 renal, -94% (active); in the assay on COLO 205 colon it was -91.5% (active).

In the case of `CCc1c(C)c2cc(-n3c(-c4ccc(OC)cc4)csc3=N)c(O)c(C)c2oc1=O`, the growth in the assay on NCI-H23 lung is 26.7%; in the assay with NCI-H226 lung it was 56%; in the assay with NCI-H322M lung, 54.5%; in the assay on HOP-62 NSCLC it was 30.4%; in the assay with NCI-H460 lung, 11.1%; in the assay with HOP-92 NSCLC, 33.5%. In addition, the growth with NCI-H522 lung was -46.5% (active); in the assay with A549/ATCC NSCLC it was 26.3%; with 786-0 renal, 21.5%; in the assay with COLO 205 colon, 12.6%.

As for `ClC1c2ccccc2CCc2ccccc21`, the growth was 89.2% with NCI-H23 lung; 96.7% in the assay with NCI-H226 lung; 94.1% with NCI-H322M lung; 90% with HOP-62 NSCLC; 114% in the assay on NCI-H460 lung; 82.7% with HOP-92 NSCLC. Also, the growth with NCI-H522 lung is 76.6%; in the assay on A549/ATCC NSCLC it was 93.4%; in the assay on 786-0 renal, 93.5%; in the assay on COLO 205 colon, 96.5%.

With `CC(C)(CCN=C(N)Nc1ccccn1)c1ccc(C(F)(F)F)cc1`, the growth with NCI-H23 lung was 11.8%; in the assay with NCI-H226 lung, 42.4%; with NCI-H322M lung, 45.5%; in the assay with HOP-62 NSCLC it was 50.4%; in the assay with NCI-H460 lung, 18.3%; in the assay on HOP-92 NSCLC, -2.94% (active). The growth in the assay on NCI-H522 lung was 4.82% (active); with A549/ATCC NSCLC it was 31.2%; in the assay with 786-0 renal it was 29.2%; in the assay on COLO 205 colon, -72.8% (active).

With `CC[C@H]1[C@@H]2C=C[C@@H]3[C@H]4C/C=C\C(=O)NCCC[C@@H]5NC(=O)/C(=C(O)/C=C/[C@@H]4C[C@@H]3[C@H]2C[C@H]1C)C5=O`, the growth in the assay on NCI-H23 lung was 51%; in the assay on NCI-H226 lung it was 1.14% (active); in the assay on NCI-H322M lung, 35.7%; in the assay with HOP-62 NSCLC, -49.9% (active); with NCI-H460 lung, -51.2% (active); in the assay on HOP-92 NSCLC, -20.4% (active). Also, the growth is 67.7% in the assay on NCI-H522 lung, 36.8% in the assay on A549/ATCC NSCLC, -80.9% (active) in the assay on 786-0 renal and 66% in the assay on COLO 205 colon.

In the case of `O=C(O)c1ccc(-n2cc(/C=N/Nc3ccc(F)cc3)c(-c3cccc(C(F)(F)F)c3)n2)cc1`, the growth in the assay on NCI-H23 lung is 81%; in the assay on NCI-H226 lung it was 92.5%; with NCI-H322M lung, 76.5%; in the assay with HOP-62 NSCLC, 96.1%; in the assay with NCI-H460 lung, 81.6%; in the assay on HOP-92 NSCLC, 95.9%. Besides, the growth with NCI-H522 lung was 36.3%; with A549/ATCC NSCLC, 65.7%; in the assay with 786-0 renal it was 79.9%; in the assay with COLO 205 colon, 105%.

In the case of `COc1cc(-c2nc3sc(C)cn3c2/C=C2\C(=O)Nc3ccccc32)c(Br)c(OC)c1OC`, the growth was 74.4% in the assay with NCI-H23 lung; 80.1% in the assay on NCI-H226 lung; 55.8% in the assay on NCI-H322M lung; 26% in the assay with HOP-62 NSCLC; 8.76% (active) in the assay on NCI-H460 lung; 44.2% in the assay on HOP-92 NSCLC. In addition, the growth in the assay with NCI-H522 lung was -10.6% (active); in the assay on A549/ATCC NSCLC, 50.3%; in the assay with 786-0 renal, 22.9%; with COLO 205 colon it was 52.7%.

In the case of `C[C@@H]1CC2C3C[C@H](F)C4=CC(=O)C=C[C@]4(C)[C@@]3(F)[C@@H](O)C[C@]2(C)[C@@]1(O)C(=O)CO` (stereo not given in full), the growth in the assay on NCI-H23 lung was 105%; with NCI-H226 lung it was 70.5%; in the assay on NCI-H322M lung, 94.6%; in the assay on HOP-62 NSCLC it was 101%; with NCI-H460 lung, 96.2%; in the assay on HOP-92 NSCLC, 80%. Also, the growth is 91.9% in the assay with NCI-H522 lung, 68% with A549/ATCC NSCLC, 109% in the assay with 786-0 renal and 99.3% in the assay with COLO 205 colon.
